# HCMV antiviral: blocks human cytomegalovirus replication. activity change, negative = inhibition, % at 57.5 µM. 4.5% of 410,000 active. HFF cells, HCMV-luciferase reporter, 72 h; active compounds read low; in the data active = activity change below about -60%; inconclusive = no clear call, values can overlap the other calls; inactive = above about -39%
#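 Two-dose cell screen: HFF monolayers treated with compounds and infected with luciferase-expressing HCMV at 1 PFU/cell, 72 h at 37C, then lysed for luciferase measurement.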
# Giardia FBPA inh: Giardia lamblia aldolase inhibition | A8B2U2 | Potency, µM (doses to about 59.6 µM), without a hit: top-dose activity, negative = inhibition, hits mostly inhibitors | 0.71% of 290,000 active | purified Giardia FBPA | AID 2451; note: potency is the fitted concentration of half-maximal effect; nearly all actives have a fitted effect of over 55% in size
# Target sequence (A8B2U2 whole entry, looked up): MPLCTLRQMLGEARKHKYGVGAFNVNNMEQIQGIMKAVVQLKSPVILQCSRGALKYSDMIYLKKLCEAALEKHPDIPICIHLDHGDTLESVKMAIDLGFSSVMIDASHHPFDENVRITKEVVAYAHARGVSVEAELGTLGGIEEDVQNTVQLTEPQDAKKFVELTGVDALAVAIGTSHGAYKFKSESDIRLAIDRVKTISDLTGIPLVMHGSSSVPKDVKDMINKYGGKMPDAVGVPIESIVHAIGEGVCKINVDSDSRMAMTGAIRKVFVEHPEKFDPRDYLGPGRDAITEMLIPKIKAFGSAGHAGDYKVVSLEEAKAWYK
#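 40 nM FBPA preincubated 10 min at RT with compound (up to 57.5 uM final), then substrate plus GAPDH/TPI/NAD/arsenate coupling and diaphorase/resazurin added. Fluorescence read after 20 min at RT, 525/598 nm.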
# Pf growth 48h: P. falciparum growth inhibition at 48 hours (one generation). Potency, µM (highest dose often 28.7 µM), for the others: top-dose activity change, negative = inhibition, most hits filed as inhibitors. P. falciparum luciferase growth in erythrocytes, 48 h. 5.9% of 310,000 active; note: potency is the fitted concentration of half-maximal effect
#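 Here the parasites carry a stable luciferase gene and grow inside erythrocytes in Albumax-based RPMI medium with compound for one erythrocytic cycle. Activity is scored as loss of luminescent signal.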
# Pf growth 96h: inhibits malaria parasite growth, 96 h; P. falciparum luciferase reporter growth, 96 h; Potency, µM (top dose mostly 28.7 µM), for the others: at the highest dose activity change, negative = inhibition, actives largely listed as inhibitors; 6.9% of 320,000 active; note: potency is the fitted concentration of half-maximal effect
#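 Two-generation exposure (96 h) targets delayed-death phenotype. Reporter parasites carrying integrated firefly luciferase, in red cells at 2% hematocrit and 0.05% parasitemia final, kept at 37 C, 5% CO2; luminescence loss indicates inhibition.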
# Sm TGR block: blocks Schistosoma mansoni thioredoxin glutathione reductase; AID 485364; 3% of 360,000 active; purified TGR, DTNB reduction, TNB absorbance 405 nm; Potency, µM (top dose mostly 114 µM), for inactives: at the highest dose activity change, negative = inhibition, hits mostly inhibitors; Q962Y6; note: potency is the fitted concentration of half-maximal effect; nearly all actives have a fitted effect of over 60% in size
#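 TGR 20 nM + NADPH 100 uM (dispensed conc.), cpd preinc 15 min RT; start with NADPH (500 uM addition) then DTNB (15 mM addition). Kinetic TNB absorbance, 405 nm filter. Four-parameter Hill fit across titration.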
# An asterisk follows results filed as active; ? = inconclusive; · = not tested or not shown; [ ] = dose if it differs, or a comment. Hits are enriched below; roughly 14% of the tested compounds scored in any of these assays. Unless noted, calls come from the whole dose curve; as a rule, active = well fitted curve in the direction sought with a large enough effect; inconclusive = small, poorly fitted or top-dose-only effect, or another doubt; inactive = no such curve, though single readings can be large; an effect the other way counts as inactive or inconclusive. % is set by controls: 0 for no effect and ±100 for the full control effect.
SMILES,HCMV antiviral,Giardia FBPA inh,Pf growth 48h,Pf growth 96h,Sm TGR block
O=C(CCn1c(=O)sc2ccccc21)Nc1cccnc1,16.2,-4.7%,23.9%,?,50.1µM*
O=C(CSc1nc(=O)n(CCCN2CCOCC2)c2c1CCCC2)Nc1cccc(Cl)c1,6.9,·,?,?,-25.1%
CC(=O)N1c2ccc(S(=O)(=O)N3CCCCC3)cc2CC1C(=O)Nc1ccc(F)cc1C (centres undefined),-79.3*,·,-20.1%,250.3%,1.8%
O=C(NCc1ccco1)/C(=C\c1ccco1)NC(=O)c1cccs1,-13.1,-9.8%,27.5%,?,28.2µM*
COc1ccccc1CNC(=O)CSc1cc(=O)n(C)c2ccccc12,-40.0,-0.3%,-30.1%,68.0%,4.0%
CCCC(C)NC(=O)COc1ccc(Sc2ccc(OCC(=O)NC(C)CCC)cc2)cc1 (centres undefined),-71.6*,5.9%,7.38µM*,?,2.1%
CCOC(=O)N1C(=O)[C@](c2ccc(Cl)cc2)(C(C)C)N1C(=O)OCC,-90.0*,-4.6%,-1.2%,45.4%,17.8µM*
CC(C)=CCC[C@](C)(O[C@@H]1O[C@H](CO[C@@H]2O[C@H](CO)[C@@H](O)[C@H](O)[C@H]2O)[C@@H](O)[C@H](O)[C@H]1O)C1CC[C@]2(C)C1C(=O)CC1[C@@]3(C)CC[C@H](O[C@H]4O[C@@H](CO)[C@H](O)[C@@H](O)[C@@H]4O)C(C)(C)C3CC[C@]12C (some centres undefined),9.6,·,·,·,·
COc1ccccc1CNC(=O)CCC(=O)n1ncc2cc(C)ccc21,5.1,11.0%,7.6%,2.62µM*,-28.5%
O=C(NC(=S)NCc1ccco1)c1ccccc1,-16.9,0.2%,3.9%,26.3%,1.8%
CC(C)c1cc(C(=O)NCc2ccco2)no1,51.4,5.3%,96.3%,25.0%,50.1µM*
COc1cc2ncc(S(=O)(=O)c3ccccc3)c(N3CCC4(CC3)OCCO4)c2cc1OC,-32.5,-0.5%,?,17.1%,-0.9%
CC(C)Sc1nc2sccc2c(=O)n1-c1ccccc1,-8.8,-2.3%,-15.2%,?,0.5%
COc1cc(OC)c(NC(c2nnc(-c3ccccc3)o2)c2ccc(F)cc2Cl)cc1Cl (centres undefined),-22.2,·,·,·,-3.8%
Cc1onc(-c2ccccc2)c1C(=O)OCC(=O)NC(C)c1ccc(Cl)cc1 (centres undefined),-16.2,·,14.7µM*,?,-1.5%
C=CCN1C(=O)c2ccc(C(=O)N3CCN(c4ccccc4OC)CC3)cc2C1=O,-6.4,·,?,10.8%,-4.9%
COc1ccc(C2CC(c3cccs3)=NN2C(=O)CCCC(=O)O)cc1OC (centres undefined),0.9,·,·,·,·
CCC(=O)N(C)C[C@@H]1Oc2ncc(Br)cc2C(=O)N([C@@H](C)CO)C[C@H]1C,3.2,·,·,·,·
CN1CCN(C(=O)c2ccc(Oc3ccc([N+](=O)[O-])cc3)cc2)CC1,26.1,-9.2%,-4.6%,?,3.0%
CCN(c1ccccc1)S(=O)(=O)c1ccc(NC(=O)c2ccco2)cc1,-15.6,-6.0%,10.4µM*,40.5%,13.1%
c1ccc2c(c1)-c1nc3ccccc3cc1C2N1CCCCC1 (centres undefined),-101.8*,·,·,·,·
CCOC(=O)c1c(NC(=O)C(C)NCc2ccco2)sc2c1CCC(C)C2 (centres undefined),-23.9,?,·,?,?
CN(C)c1ccc(/C=N/NC(=O)c2ccccc2O)o1,114.0,-21.5%,14.5%,?,22.4µM*
COc1ccc(N(CC(=O)NCc2ccccc2Cl)S(=O)(=O)c2c(C)noc2C)cc1,-33.7,7.8%,?,?,0.2%
CC(C)=CCN1CCN(Cc2c[nH]c3ccccc23)CC1CCO (centres undefined),82.8,2.2%,0.0%,2.94µM*,3.6%
SMILES,HCMV antiviral,Giardia FBPA inh,Pf growth 48h,Pf growth 96h,Sm TGR block
CN(C)C(=O)c1ccc(Oc2ccc(C(=O)N(C)C)cc2)cc1,28.8,10.3%,8.4%,1.85µM*,8.6%
Fc1ccc(F)c(Nc2c3c(nc4ccc(Cl)cc24)CCC3)c1,-68.6*,·,·,·,-0.3%
CC(=O)Nc1ccccc1OCC(=O)N(Cc1ccccc1)C(C)C,-77.4*,5.6%,-19.9%,?,0.6%
CCOC(=O)c1cc(-c2ccccc2)n(-c2cccc(C(=O)Nc3cccc(C)c3)c2)c1C,12.4,·,·,·,2.8%
COC(=O)CS(=O)(=O)c1nnc([C@H](Cc2ccccc2)NC(=O)OC(C)(C)C)o1,79.2,3.1%,-16.9%,-13.3%[5.75 µM],1.41µM*
CCOC(=O)/C=C/[C@H](CC(C)C)NC(=O)C(F)(F)F,-18.7,·,·,·,·
CC(C)NC(=O)c1cc(C2CCCCN2C(=O)c2cc(C(C)(C)C)nn2C)on1 (centres undefined),-10.6,·,·,·,·
Cc1nc(NCc2ccccc2)c2nc(-c3ccccc3)n(CCCN3CCOCC3)c2n1,·,-8.9%,·,·,·
Cc1cccc(N2CCN(C(=O)CCS(=O)(=O)c3ccc4c(c3)CC(=O)N4C)CC2C)c1 (centres undefined),-8.3,·,·,·,12.6µM*

# High-throughput results: PubChem, National Center for Advancing Translational Sciences (NCATS)
